The text below walks through data of PubChem BioAssay AID1508600 (Functional Genomics Laboratory (NCATS/FGL), 2020).

Out of some 53,000 sequences screened, about 3,700 (7%) were called active.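 How the source made its calls: active means gene knockdowns whose robust z-score for IL-1 alpha signal is at least 2 or at most -2, so actives lie on both sides; inactive means the rest.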 The full list was thinned out, with actives kept by preference.

The nature of the assay: Components of the Cytosolic LPS Sensing Pathway: Gene Identification via Genome-wide siRNA Screen.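 Further: robust z of the log signal after scaling to non-targeting control siRNA wells of the plate.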 The note with it: RAW264.7 macrophages, IL-1a HTRF, actives lie on both sides, screened at 100 nM (by protocol), cells primed 5 h with Pam3CSK4 first. In short, it runs like this:
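RAW264.7; siRNA 100 nM final, RNAiMAX, 48h 37 degrees C; Pam3CSK4 5 h; LipidA + TransIT-TKO 24 h; IL-1a HTRF; CellTiter-Glo viability; robust z vs negative-control median.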
On the technique in general: Time-resolved FRET reads energy transfer from a long-lived donor to a nearby acceptor.
As to GCCAAGCAUUAAGUGAUAATT against Setmar, the z-score is 2.7 (active).
Under GGUAACAAACCGAAAGUAUTT against Polr3k stands -0.539 (inactive); under GCAGCCAAAUUCAUCCUCATT against Tspan33, -0.552 (inactive); under “GGAAAAUCUUAGGAAGAUGTT against Elf4”, -0.39 (inactive).
For GGACCGUCUGUCCUUUGUCTT against Nectin2, the z-score is 0.618 (inactive).
Under GGUUUUCCCUCCAGAUGAGTT against Mtch1 stands -0.336 (inactive); under GCCGACAGAUUGAAAUUCGTT against Supv3l1, 2.79 (active).
Consider GGACAACACCCUGAUGAUATT against Vmn1r208, for which the z-score is -1.07 (inactive).
To “GCUUAUUUCGCCUAUGUGGTT against Slc24a2” belongs -1.11 (inactive); to GCAGGACAAGGACAACACUTT against Dyrk2, -2.1 (active).
To GGUCUCCACUGAGGACUGUTT against Ndufa2 belongs 0.284 (inactive); to GGAGCUGUAUCGCACGAAATT against Ehd2, -0.689 (inactive).
To GGUUUGAAGUGUUGACAUUTT against Fam126a belongs -0.474 (inactive); to CGACAGAGGAAGGUAUUGGTT against Gcsh, -2.95 (active); to CCCAUCCAAUAAGCAAUUGTT against Lpcat2, -0.696 (inactive).
With GGAGAGUAUCAGCAAUGAATT against Impg2, the z-score was 1.02 (inactive).
Under CCAAGAAAAGUCCAGAAGCTT against Rorb stands 0.379 (inactive); under GGAUCAGUACCUGUGAUGGTT against Adamdec1, -2.07 (active).
In the case of GGAGAUACUAUGUUGCAUUTT against Fgf9, the z-score is 0.537 (inactive).
To GGACCGCUUCAACAGUAUGTT against Tcfl5 belongs -0.525 (inactive); to GGCUUGACUGCUAUUUUAGTT against Csn1s1, 0.711 (inactive); to GGGAUAAAUAUGAAGAAAGTT against Tacc2, -1.46 (inactive).
Under GGUAGGACUAACAAUAAAATT against Gpr4 stands -0.0158 (inactive); under GGACUGUUGAAUAAAACCUTT against Rnps1, -2.29 (active).
Regarding GCGCAGGUUCAAUGUGGAUTT against Prodh, the z-score is 1.72 (inactive).
Turning to GGCUCUUGUCACAUGAUCATT against Jagn1, the z-score was -1.77 (inactive).
Under CGAGCAUGCAUUCAAAGGATT against Lrrc3b stands 1.33 (inactive); under GGAAAGCUUACAGUUGAAATT against 4933427D06Rik, 0.992 (inactive).
On to GCUUUCAGUGAGGUACAAGTT against Gm4425, for which the z-score was -1.25 (inactive).
To GCUCAGCAGGAAAUAACAGTT against Ccdc90b belongs -2.06 (active).
Consider GGAGGUCCAGAAGAAUUAUTT against Pam16, for which the z-score is 0.957 (inactive).
Under GGGCAUAGAUUAGUCUUUATT against Ing2 stands 1.01 (inactive); under CGCUACGACUAGAGUUUGCTT against Rbpms, 2.36 (active).
To CGGAGUUCAGCAUUUACCCTT against Shld2 belongs 0.428 (inactive); to GGUUGAAGUCUAUUCUCGATT against Trap1, -0.139 (inactive); to GGGACUCUUCACUUGAAAUTT against Ccl3, -3.8e-05 (inactive).
To CCUUAUAGCAUAAGCUUUATT against Olfr768 belongs 2.04 (active); to GGAGACAAACUCAAAACUGTT against Lyplal1, -1.12 (inactive).
GGCUCUGCUAUUUCUCCUGTT against Olfr17: the z-score is -1.16 (inactive).
To GCAAAAUCUAGGGAUAAGATT against Trdv2-2 belongs 0.259 (inactive).
Consider GCUGAACGGUCUCAAACAGTT against Cdca3, for which the z-score is 0.395 (inactive).
To GGAUGCUCACCUUCAAAUUTT against Il2 belongs 2.33 (active); to UAGUGAGCAAGGAAUUGGATT against Gm20815, -0.238 (inactive).
Under GCAUGAGAGGUUUCAGUAUTT against Rnf150 stands 0.454 (inactive); under GGAUGGUUUUCAUUUGCUUTT against Cd300ld, -0.606 (inactive).
As to GGACAACGUAGCCUUCGUUTT against Ncln, the z-score is -0.562 (inactive).
Under CGGGAUGACUACAAUCUGGTT against Ssbp3 stands -2.17 (active).
For GGCUGGAGAAAAUGAUGAATT against Rwdd1, the z-score was -0.267 (inactive).
Under GGAUGACUUGAUUAUCUUUTT against Adrm1 stands 0.603 (inactive).
Under CCACUAAGUCCCAUGCUAGTT against Glycam1 stands 0.188 (inactive); under GGAAAUCAAGCUGAAGUUATT against Eqtn, 0.231 (inactive).
Under CCUGAUUGUCUUCAAUGGGTT against Cant1 stands -0.84 (inactive); under GCAUUUCGACGCGGCUUUUTT against Snapc1, 0.617 (inactive); under GGAUGACAAGGUUAAGCUATT against Golm2, -0.0855 (inactive).
Turning to CCUCUGUCAGUUGGUUAACTT against Mon2, the z-score was -2.33 (active).
Under GGGACAAGUUGGAUUCUUGTT against Polr1e stands -0.96 (inactive).
To GGAAAUACCCUGAUAGCCATT against Etl4 belongs 0.215 (inactive).
To CGGACAUAGUCCAUCAUUCTT against Aig1 belongs 1.47 (inactive).
In the case of GGCAAAUUCGAAAUAGACATT against Evx2, the z-score was 0.227 (inactive).
To GGAUCCAAGGUGAAAAUAUTT against Fam131a belongs -2.25 (active); to GGACCAGCCAUACCUGUGATT against Ndufa7, -1.93 (inactive); to GGAACUUUCCUUUUUUGUCTT against Serpinb5, 0.889 (inactive).
For GGCCGAAUUGUGUCUUGGUTT against Dnmt3a, the z-score is -1.71 (inactive).
With GGACUUCUAAAAAUCUCUGTT against Gabrb2, the z-score is 0.746 (inactive).
Under CCUCACAAAGCACAAUAUCTT against Sntg1 stands -1.46 (inactive); under GGAAAUGAGACGAAGGAGGTT against Kpna6, -0.642 (inactive); under GGAAGAAGCAGCAAGAAGATT against Ttc39b, -2.16 (active).
Under CGUGGGCCUAUGCUUGUCATT against Tsc1 stands 0.32 (inactive).
To CCUACAGAGUACAGAUUAUTT against Atp6v0d1 belongs -0.228 (inactive); to GGUGAUGGAAGUUAGUGUGTT against Bet1, -1.34 (inactive); to GGACUUGGAGAGCAAAAGCTT against Ano2, -2.14 (active).
Take GGCAUGAGACAAGCUAGUCTT against Mrgpre: the z-score is -0.463 (inactive).
Turning to GGAAGAAGACUCAGAAAGUTT against Prkag2, the z-score was 1.43 (inactive).
Under GGAAAGUUCUAAUGUUCAUTT against Sumo1 stands 1.55 (inactive); under GGACGAUUUAAGGAUUUUUTT against Dcun1d1, -2.4 (active).
Under GGUGCUUAAUUCCUGUCCCTT against Ggn stands -0.855 (inactive).
To GGCCAUUUACAAGAUGGUUTT against Hpca belongs -0.619 (inactive); to GGAGCUAAACCAAUGGCAATT against Txndc15, 0.479 (inactive); to GGUCCUGACUGGAUACCUGTT against Ece1, 4.19 (active).
As for “GCAUAUAACCGAGUUGAUUTT against Cdcp1”, the z-score was 0.183 (inactive).
To CCUCGAUAGGUUAGUGACATT against Fdxacb1 belongs -0.731 (inactive); to GAGUGAGCAAAUACCAGUUTT against 1700001J03Rik, 2.52 (active).
Under GGAGUGCAGUCACUAUUUGTT against Il2rg stands -0.0154 (inactive); under GCACAAUAAAGCUUGUUGCTT against Trmt2a, -2.26 (active).
Consider CCUUGUCCCUUUACCUCAATT against Plk5, for which the z-score was -1.39 (inactive).
Under CCCUUUCCUAUUUGUUAUGTT against Serpinb3d stands 0.754 (inactive); under GCGAUGGACUCAAAAAACUTT against Ehd3, 0.0497 (inactive); under GGAAGCAGAGCAGCUGUUUTT against Skiv2l, -0.567 (inactive).
To GGGCAACGUAUUCACAUUATT against Manbal belongs 2.86 (active).
Under GGCCCAGUCCGAUAUUCUATT against Phxr4 stands -0.797 (inactive).
GGAGGAGAAUGCCACAACUTT against Cd320: the z-score was -0.227 (inactive).
To GCUGGUUAUUCUCUUAUAGTT against Cavin2 belongs 1.97 (inactive).
To GCAAUCGAGCUGAAACUAGTT against Hat1 belongs 0.721 (inactive).
Under GGAGAAUAUUCUCUGUGGATT against Rab11fip5 stands -2.71 (active); under GGAGUUUGUGAAUAAAUGUTT against Map2k2, 0.177 (inactive).
As for GCGGCUUUGUAUACAAGUUTT against Vwc2l, the z-score was 1.11 (inactive).
On to GCCAGUCAUGCCUAUUUUCTT against Zmym6, for which the z-score is -0.528 (inactive).
To GGUAUGAUGAACAGUCCAGTT against Ep300 belongs -2.35 (active); to GUUGUCCAUAUCAUGUUUGTT against Olfr569, 1.28 (inactive).
Under GGACAGUUCUUACUUUACATT against Drd2 stands 1.18 (inactive).
To GGUGCAUUUUGUCUAUGAUTT against Lamp5 belongs -2.04 (active).
GGUGAUGCUAAAUUCUGAUTT against Mpc2: the z-score is -1.92 (inactive).
Consider GGUGAAACUAAAAAUGGUCTT against Egfl6, for which the z-score is -1.07 (inactive).
To CGUAUCAACAUCUCAGAAGTT against Pcbp2 belongs -0.632 (inactive); to GGACCUGUUUUGGAAAUAUTT against Jchain, -0.613 (inactive).
With CCAAGUUCACAAUUGUUCUTT against Gimap8, the z-score was -0.263 (inactive).
Under GGACUUUACAAUAAAACAGTT against Dkk4 stands -2.2 (active).
For GUGCUAUUCAUGCACAGCATT against Psca, the z-score is 0.0658 (inactive).
